The source of these data is PMC5700166.

The assay has as its target T1, GST-Aq-NF-kB (Amphimedon queenslandica, UniProt A9Y5G7 2-389).
T1 sequence: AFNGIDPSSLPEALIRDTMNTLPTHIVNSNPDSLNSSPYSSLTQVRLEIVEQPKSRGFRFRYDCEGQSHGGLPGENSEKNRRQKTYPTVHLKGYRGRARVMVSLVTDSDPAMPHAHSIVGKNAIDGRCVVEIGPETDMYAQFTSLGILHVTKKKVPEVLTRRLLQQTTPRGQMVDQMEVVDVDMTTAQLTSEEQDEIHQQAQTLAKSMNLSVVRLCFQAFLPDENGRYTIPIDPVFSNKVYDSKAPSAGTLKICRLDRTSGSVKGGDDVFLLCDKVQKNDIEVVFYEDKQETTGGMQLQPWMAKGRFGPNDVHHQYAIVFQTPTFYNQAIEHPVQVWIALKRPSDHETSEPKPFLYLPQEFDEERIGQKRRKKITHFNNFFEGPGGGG
Nature of the assay: protein-binding microarray (PBM); PBM: ~300 nM protein, 6 mM HEPES pH 7.8, 80 mM KCl, 0.5 mM EDTA, 0.5 mM EGTA, 6% glycerol, 35 ng/ul poly-dIdC, 1% milk, 1 h, room temperature; Ap Aiptasia and Nv Nematostella (sea anemones) / Co Capsaspora / Aq Amphimedon (sponge) / Dm Drosophila / Hu human; RHD is the Rel homology domain; high values mean tight binding. To be noted: dsDNA, one strand shown.
Turning to “CCGATTAACATCAAGGAGTTTCCTGATGTTAATCGGGTCTTGATTCGCTTGACGCTGCTG”, the binding signal stood at 2.55 z-score.

Turning to “CCGATTAACATCAGGACAGTCCATGATGTTAATCGGGTCTTGATTCGCTTGACGCTGCTG”, the binding signal was 1.46 z-score.

The sequence “CCGATTAACATCAGGAAAGTTCCTGATGTTAATCGGGTCTTGATTCGCTTGACGCTGCTG” registered a binding signal of 1.9 z-score.

“CCGATTAACATCAGGAATAGCCCTGATGTTAATCGGGTCTTGATTCGCTTGACGCTGCTG” displayed a binding signal of 1.9 z-score.

The sequence “CCGATTAACATCACGGAAAATTCTGATGTTAATCGGGTCTTGATTCGCTTGACGCTGCTG” came in with a binding signal of 1.15 z-score.

Consider “CCGATTAACATCAGGAAATTCTATGATGTTAATCGGGTCTTGATTCGCTTGACGCTGCTG”, for which the binding signal came out at 1.08 z-score.

For “CCGATTAACATCACGGAGTTTCCTGATGTTAATCGGGTCTTGATTCGCTTGACGCTGCTG”, the binding signal was determined as 3.34 z-score.

Turning to “CCGATTAACATCAGGAGTTGCCCTGATGTTAATCGGGTCTTGATTCGCTTGACGCTGCTG”, the binding signal came out at 3.13 z-score.

As for “CCGATTAACATCAAATTTCCGGATGATGTTAATCGGGTCTTGATTCGCTTGACGCTGCTG”, the binding signal came out at 1.25 z-score.

Regarding “CCGATTAACATCAGGAAATGTCCTGATGTTAATCGGGTCTTGATTCGCTTGACGCTGCTG”, the binding signal was found to be 1.67 z-score.

“CCGATTAACATCACGGGTTGCCCTGATGTTAATCGGGTCTTGATTCGCTTGACGCTGCTG” came in with a binding signal of 1.04 z-score.

In turn, “CCGATTAACATCAGAGAAATTCCTGATGTTAATCGGGTCTTGATTCGCTTGACGCTGCTG” registered a binding signal of 1.65 z-score.

“CCGATTAACATCAGAGAATTTCCTGATGTTAATCGGGTCTTGATTCGCTTGACGCTGCTG” showed a binding signal of 1.55 z-score.

The sequence “CCGATTAACATCAAGGCATTTCCTGATGTTAATCGGGTCTTGATTCGCTTGACGCTGCTG” had a binding signal of 1.06 z-score.
